Experimental data reported in PubChem BioAssay (Tox21).
Records with an inconclusive call do not appear. Calls of active or inactive are those of the source. Unless noted, calls come from the whole dose curve; as a rule, active = well fitted curve in the direction sought with a large enough effect in the repeat runs; inconclusive = weak or mixed curves; inactive = no such curve, though single readings can be large; an effect the other way counts as inactive or inconclusive.

Experiments:
[1] = qHTS assay for small molecule agonists of the p53 signaling pathway (AID 651631; calls by dose curve; note: nearly all actives have a fitted effect of over 15% in size; note: potency is the fitted concentration of half-maximal effect)
How it was run: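 HCT-116 p53RE-bla reporter line, 16 h compound treatment at 37 °C, then fluorescence after 2 h with B/G FRET substrate.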

[2] = qHTS assay for small molecules that induce genotoxicity in human embryonic kidney cells expressing luciferase-tagged ATAD5 (AID 651632); note: nearly all actives have a fitted effect of over 15% in size
How it was run: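 HEK293T cells carrying a luciferase reporter tagged to ATAD5 were exposed to compound or DMSO vehicle for 16 hr at 37C, 5% CO2. Amplite was added, and after 30 min at room temperature luciferase activity was read as a marker of ATAD5 induction.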

[3] = qHTS assay for small molecule agonists of the p53 signaling pathway - cell viability (AID 651633; calls by dose curve;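 note: p53RE-bla HCT reporter cells with a stable beta-lactamase p53 reporter; series mostly up to about 83 µM; nearly all actives have a fitted effect of over 30% in size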)
How it was run: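 Viability counter-read: CellTiter-Glo luminescence (30 min, room temperature) in the same p53RE-bla plates. These plates had been exposed to compounds for 16 h at 37 C.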

[4] = qHTS assay for small molecules that induce genotoxicity in human embryonic kidney cells expressing luciferase-tagged ATAD5 - cell viability (AID 651634; calls by dose curve; note: nearly all actives have a fitted effect of over 25% in size; note: potency is the fitted concentration of half-maximal effect)
How it was run: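 HEK293T cells expressing luciferase-tagged ATAD5 were exposed to compound or DMSO for 15.5 hr at 37C, 5% CO2. Viability was then read as live-cell protease activity by CellTiter-Fluor fluorescence after 30 min at 37C.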

[5] = qHTS assay for small molecule disruptors of the mitochondrial membrane potential (AID 720635); note: potency is the fitted concentration of half-maximal effect
How it was run: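 Mitochondrial membrane potential tracked with Mito-MPS dye, red aggregates (ex 540/em 590 nm) against green monomers (ex 490/em 535 nm). Compound treatment 1 hr at 37C, dye 30 min in HepG2.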

[6] = qHTS assay to test for compound auto fluorescence at 590 nm (red) in HepG2 cells (AID 720674)
How it was run: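 1 hr compound incubation on HepG2 cells, 37 C, 5% CO2; plate read ex 540 nm / em 590 nm; intensities reported as Rose Bengal sodium equivalents.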

[7] = qHTS assay to test for compound auto fluorescence at 460 nm (blue) in HEK293 cells (AID 720678)
How it was run: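 HEK293 cells (2,000 per well, medium with 10% dialyzed FBS) attached for 4-5 hr at 37C, then received compound and stood overnight at 37C, 5% CO2. Blue fluorescence was read at Ex/Em 405/460 nm and expressed relative to triamterene.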

[8] = qHTS assay to test for compound auto fluorescence at 590 nm (red) in HEK293 cells (AID 720679)
How it was run: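 HEK293 cells (2,000/well, medium with 10% dialyzed FBS) attached for 4-5 hr at 37C, received 23 nL compound and were incubated overnight at 37C, 5% CO2. Red fluorescence was then read at 540/590nm Ex/Em, referenced to Rose Bengal sodium.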

[9] = qHTS assay to test for compound auto fluorescence at 535 nm (green) in HepG2 cells (AID 720675)
[10] = qHTS assay for small molecule disruptors of the mitochondrial membrane potential - cell viability (AID 720634; calls by dose curve;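 note: human HepG2 liver cancer cells; series mostly up to about 83 µM; nearly all actives have a fitted effect of over 20% in size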)
How it was run: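 HepG2 cells seeded overnight at 37 C, then exposed to compound or DMSO for 1 hr at 37 C, 5% CO2. m-MPI dye added, then CellTiter-Glo for 30 min at room temperature; viability read as ATP luminescence.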

Measured: Potency

Nc1cc(Cl)ccc1O
active: [1] 26.4 µM | [4] 23.5 µM | [5] 9.37 µM
inactive: [2] | [3] | [6] | [7] | [8]

[Cl][Sn]([Cl])([Cl])[Cl]
inactive: [1] | [2] | [3] | [4] | [5] | [6] | [9] | [7] | [8]

O=C(O)c1ccc2[nH]cc(CCCCN3CC=C(c4ccccc4)CC3)c2c1
inactive: [1] | [2] | [4] | [10] | [5] | [6] | [9] | [7] | [8]

Cc1cnc[nH]1
inactive: [1] | [2] | [3] | [4] | [10] | [6] | [9] | [7] | [8]

N#Cc1ccncc1
inactive: [1] | [2] | [3] | [4] | [10] | [6] | [9] | [7] | [8]

COP(N)(=S)Oc1ccccc1C(=O)OC(C)C (centres undefined)
inactive: [1] | [2] | [3] | [4] | [6] | [9] | [7] | [8]

CCOC(=O)NC(=S)Nc1ccccc1NC(=S)NC(=O)OCC
inactive: [2] | [3] | [4] | [10] | [6] | [9] | [7] | [8]
active: [1] 61.1 µM

CC(COc1ccc(Oc2ccccc2)cc1)Oc1ccccn1 (centres undefined)
inactive: [1] | [2] | [3] | [4] | [6] | [9] | [7] | [8]

CCCCC(=O)Cl
inactive: [1] | [2] | [4] | [10] | [5] | [6] | [9] | [7] | [8]

CCOC(=O)N(C)C(=O)CSP(=S)(OCC)OCC
inactive: [1] | [2] | [3] | [4] | [10] | [6] | [9] | [7] | [8]

BrCCCCCCBr
inactive: [1] | [2] | [3] | [4] | [5] | [6] | [9] | [7] | [8]

CCC(C)n1c(=O)[nH]c(C)c(Br)c1=O (centres undefined)
inactive: [1] | [2] | [3] | [4] | [10] | [6] | [9] | [7] | [8]

COC(=O)C(c1ccccc1)C1CCCCN1 (centres undefined)
inactive: [1] | [2] | [3] | [4] | [5] | [6] | [9] | [7] | [8]

O=C(N[C@H]1CN2CCC1CC2)c1cc2ccoc2cn1
inactive: [1] | [2] | [3] | [4] | [10] | [6] | [9] | [7] | [8]

COc1cccc(C(=O)NN(C(=O)c2cc(C)cc(C)c2)C(C)(C)C)c1C
inactive: [1] | [2] | [3] | [4] | [6] | [9] | [7] | [8]

CNC(=O)Oc1ccc(N(C)C)c(C)c1
inactive: [1] | [2] | [3] | [4] | [10] | [6] | [9] | [7] | [8]

CCNc1nc(NC(C)C)nc(OC)n1
inactive: [1] | [2] | [3] | [4] | [10] | [6] | [9] | [7] | [8]

O=NN1CCCCC1
inactive: [1] | [2] | [3] | [4] | [5] | [6] | [9] | [7] | [8]

CC(C)COP(=O)(OCC(C)C)OCC(C)C
inactive: [1] | [2] | [3] | [4] | [6] | [7] | [8]

CCCCOC(=O)[C@@H](C)Oc1ccc(Oc2ccc(C#N)cc2F)cc1
inactive: [1] | [2] | [3] | [4] | [6] | [9] | [8]

CCOP(=S)(OCC)Oc1nc(Cl)n(C(C)C)n1
inactive: [1] | [2] | [4] | [10] | [5] | [6] | [7] | [8]

CCC1(c2ccccc2)C(=O)NC(=O)NC1=O
inactive: [1] | [2] | [3] | [4] | [10] | [6] | [9] | [7] | [8]

O=C1c2ccccc2C(=O)c2ccccc21
inactive: [1] | [2] | [3] | [4] | [10] | [6] | [9] | [8]

CCOP(=S)(OCC)Oc1cc(-c2ccccc2)on1
inactive: [1] | [2] | [3] | [4] | [6] | [9] | [7] | [8]

O=CNC(N1CCN(C(NC=O)C(Cl)(Cl)Cl)CC1)C(Cl)(Cl)Cl (centres undefined)
inactive: [1] | [2] | [4] | [6] | [7] | [8]

CCOC(=O)CP(=O)(OCC)OCC
inactive: [1] | [3] | [4] | [10] | [6] | [9] | [7] | [8]

Nc1ccccc1Cl
inactive: [1] | [4] | [5] | [6] | [7] | [8]

[As]#[In]
inactive: [1] | [2] | [4] | [10] | [5] | [6] | [7] | [8]

CC(=O)[C@H]1CC[C@H]2[C@@H]3CC[C@H]4C[C@H](O)CC[C@]4(C)[C@H]3C(=O)C[C@]12C
inactive: [1] | [3] | [4] | [10] | [5] | [6] | [9] | [7] | [8]

O=C(CCN1CC1)OCC(CO)(COC(=O)CCN1CC1)COC(=O)CCN1CC1
inactive: [1] | [2] | [4] | [10] | [6] | [9] | [8]

Clc1cccc(N2CCNCC2)c1
inactive: [1] | [3] | [4] | [10] | [6] | [9] | [7] | [8]

COCC(=O)N(c1c(C)cccc1C)N1CCOC1=O
inactive: [1] | [3] | [4] | [10] | [5] | [6] | [7] | [8]

CC(N)=S
inactive: [1] | [3] | [4] | [10] | [5] | [6] | [9] | [7] | [8]

CNC(=O)O/N=C(\C)SC
inactive: [1] | [2] | [4] | [6] | [9] | [7] | [8]

CCC(=O)c1ccccc1
inactive: [1] | [2] | [4] | [10] | [6] | [9] | [7] | [8]

CC(C)[N+](=O)[O-]
inactive: [1] | [3] | [4] | [6] | [8]
